Reference: PubChem BioAssay (Tox21)
Values joined by “and” are separate entries in the source; they are usually repeats but may differ in a detail not shown here. Equal values may be shown once. Inconclusive results are not listed. Active and inactive are the calls of the source. Unless noted, the call rests on the fitted dose curve; in most records, active means well fitted curve in the direction sought with a large enough effect in the repeat runs; inconclusive means weak or mixed curves; inactive means no such curve, though single readings can be large; an effect the other way counts as inactive or inconclusive.

Tests used:
[1] = qHTS assay to identify small molecule agonists of H2AX (AID 1224845; active means well fitted activation curve with a large enough effect in the signal ratio in the repeat runs, not every such curve was filed as active; the % refers to the signal ratio; further: potency means the concentration at half of the fitted maximal effect)
Outline: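 Wild-type CHO-K1 cells plated overnight, then exposed 3 hr at 37C to compounds at 15 concentrations (0.76% DMSO). Lysed, then HTRF anti-pH2AX(S139)-cryptate/anti-H2AX-d2 detection after 24 hr at room temperature; emissions 665 and 620 nm.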

[2] = qHTS assay to identify small molecule agonists of the hypoxia (HIF-1) signaling pathway (AID 1224846; active means well fitted activation curve with a large enough effect in the signal ratio in the repeat runs, not every such curve was filed as active; the % refers to the signal ratio)
Outline: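 Measured by blue/green FRET after loading CCF4-AM: beta-lactamase expressed from a hypoxia response element in ME-180 cells. Test agents were delivered in DMSO and left 17 hrs; cells had been plated 5 hrs earlier in low-serum (0.5% dialyzed FBS) medium.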

[3] = qHTS assay to identify small molecule agonists of H2AX - cell viability counter screen (AID 1224847; calls by dose curve; further: nearly all actives have a fitted effect of over 30% in size; further: potency means the concentration at half of the fitted maximal effect; on activity change, negative = cytotoxicity: top concentration of the series differs between compounds)
Outline: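 Viability of CHO-K1 (wild type) cells after 3 hr compound exposure was measured by CellTiter-Glo luminescence.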

[4] = qHTS assay to identify small molecule antagonists of the estrogen related receptor (ERR) signaling pathway from Tox21 library (AID 1224848); further: nearly all actives have a fitted effect of over 50% in size; further: potency means the concentration at half of the fitted maximal effect
Outline: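 Screening used an ERR reporter line supplied by NTP, exposed for 18 h at 37 C to library compounds delivered in DMSO. Signal was luciferase luminescence developed with ONE-Glo at room temperature for 30 min.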

[5] = qHTS assay to identify small molecule agonists of the estrogen related receptor (ERR) signaling pathway from Tox21 library (AID 1224849; calls by dose curve; further: nearly all actives have a fitted effect of over 15% in size); conditions: ERR reporter cell line, ONE-Glo luciferase, 18 h; at 92.4 µM (top of the series) unless noted
Outline: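 We plated ERR reporter cells, waited 6 h, added compounds in DMSO by pin tool and incubated them 18 h at 37 C. ONE-Glo was then added and luminescence read after 30 min.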

[6] = qHTS RealTime-Glo MT Cell Viability Assay in HepG2 cells - 24 hour (AID 1224867); further: nearly all actives have a fitted effect of over 50% in size
Outline: (§1)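 Cells + NanoLuc/prosubstrate dispensed (600 cells/well) → 5 h at 37 C/5% CO2 → compounds in DMSO transferred → 40 h incubation at 37 C, luminescence read at 0, 8, 16, 24, 32, 40 h.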

[7] = A CellTox Green Cytotoxicity Assay to monitor cytotoxicity in HEK293 cells - 0 hour (AID 1224869); further: nearly all actives have a fitted effect of over 50% in size
Outline: (§2)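 Each value comes from one timepoint of a single continuous run in which HEK293 cells with CellTox Green were exposed to compound for up to 40 h at 37 C, dye fluorescence rising with cell death.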

[8] = qHTS RealTime-Glo MT Cell Viability Assay in HepG2 cells - 40 hour (AID 1224870); further: nearly all actives have a fitted effect of over 50% in size
Outline: (§3)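 HepG2 cells mixed with RealTime-Glo MT reagents (NanoLuc plus cell-permeant prosubstrate) were seeded at 600 cells/well, incubated 5 h at 37 C/5% CO2, then pinned with compounds in DMSO; nonlytic luminescence tracked viability during 40 h treatment.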

[9] = A CellTox Green Cytotoxicity Assay to monitor cytotoxicity in HEK293 cells - 40 hour (AID 1224871); further: nearly all actives have a fitted effect of over 45% in size; further: potency means the concentration at half of the fitted maximal effect
Outline: as §2

[10] = qHTS RealTime-Glo MT Cell Viability Assay in HepG2 cells - 8 hour (AID 1224873); further: nearly all actives have a fitted effect of over 55% in size
Outline: as §3

[11] = A CellTox Green Cytotoxicity Assay to monitor cytotoxicity in HEK293 cells - 24 hour (AID 1224875); further: nearly all actives have a fitted effect of over 45% in size; further: potency means the concentration at half of the fitted maximal effect
Outline: as §2

[12] = A CellTox Green Cytotoxicity Assay to monitor cytotoxicity in HepG2 cells - 16 hour (AID 1224876); further: nearly all actives have a fitted effect of over 45% in size
Outline: (§4)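 Continuous culture of HepG2 cells with a membrane-impermeant DNA dye; rising fluorescence marks dead cells. Compound exposure lasted up to 40 h at 37 C, with reads every 8 h from 0 h.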

[13] = A CellTox Green Cytotoxicity Assay to monitor cytotoxicity in HepG2 cells - 24 hour (AID 1224878); further: nearly all actives have a fitted effect of over 45% in size
Outline: as §4

[14] = A CellTox Green Cytotoxicity Assay to monitor cytotoxicity in HepG2 cells - 40 hour (AID 1224879); further: nearly all actives have a fitted effect of over 40% in size
Outline: as §4

[15] = qHTS RealTime-Glo MT Cell Viability Assay in HEK293 cells - 0 hour (AID 1224880)
Outline: (§5)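 qHTS format; HEK293 cells with NanoLuc/prosubstrate reagent, 37 C/5% CO2 for 5 h pre-dosing; compounds 23 nL in DMSO; luminescence at each time point reflects viable cells.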

[16] = A CellTox Green Cytotoxicity Assay to monitor cytotoxicity in HEK293 cells - 32 hour (AID 1224881); further: nearly all actives have a fitted effect of over 40% in size; further: potency means the concentration at half of the fitted maximal effect
Outline: as §2

[17] = qHTS RealTime-Glo MT Cell Viability Assay in HEK293 cells - 32 hour (AID 1224868); further: nearly all actives have a fitted effect of over 50% in size; further: potency means the concentration at half of the fitted maximal effect; on activity change, negative = cytotoxic: top concentration of the series differs between compounds
Outline: (§6)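 Tox21 10K qHTS, HEK293, 600 cells/well, RealTime-Glo reagent co-dispensed with cells; 5 h preincubation, compound by pintool, 37 C, luminescence at 0–40 h.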

[18] = qHTS RealTime-Glo MT Cell Viability Assay in HEK293 cells - 16 hour (AID 1224872); further: nearly all actives have a fitted effect of over 50% in size; further: potency means the concentration at half of the fitted maximal effect; on activity change, negative = cytotoxicity: top concentration of the series differs between compounds
Outline: as §6

[19] = qHTS RealTime-Glo MT Cell Viability Assay in HEK293 cells - 40 hour (AID 1224874); conditions: RealTime-Glo luminescence; max response: active compounds read low; further: nearly all actives have a fitted effect of over 50% in size; further: potency means the concentration at half of the fitted maximal effect
Outline: as §5

[20] = qHTS RealTime-Glo MT Cell Viability Assay in HepG2 cells - 32 hour (AID 1224877); further: nearly all actives have a fitted effect of over 55% in size
Outline: as §1
On the % scale 0 is the no-effect control and ±100 the full control effect.

CCCCOP(=O)(CCCC)OCCCC
inactive: Potency [1] | outcome [2] | Potency [3] | Potency [4] | activity change, positive = activation [5] -2.44% | Potency [6] | Potency [7] | Potency [8] | Potency [9] | Potency [10] | Potency [11] | Potency [12] | Potency [13] | Potency [14] | Potency [15] | Potency [16]

Cc1ccc(CCl)cc1
inactive: Potency [1] | outcome [2] | Potency [3] | Potency [4] | activity change, positive = activation [5] -1.8% | Potency [6] | Potency [17] | Potency [7] | Potency [8] | Potency [18] | Potency [10] | max response [19] 2.72% | Potency [11] | Potency [12] | Potency [20] | Potency [13] | Potency [14] | Potency [15] | Potency [16]

CC(C)(COCC1CO1)COCC1CO1 (stereo not given)
inactive: Potency [1] | outcome [2] | Potency [3] | Potency [4] | activity change, positive = activation [5] -8.81% | Potency [6] | Potency [17] | Potency [8] | Potency [9] | Potency [18] | Potency [10] | Potency [11] | Potency [12] | Potency [13] | Potency [14] | Potency [15] | Potency [16]

ClC1=C(Cl)[C@]2(Cl)[C@@H]3[C@@H](Cl)[C@H](Cl)C[C@@H]3[C@@]1(Cl)C2(Cl)Cl
inactive: Potency [1] | outcome [2] | Potency [3] | Potency [4] | activity change, positive = activation [5] -5.06% | Potency [6] | Potency [17] | Potency [8] | Potency [18] | Potency [10] | max response [19] 7.93% | Potency [12] | Potency [13] | Potency [14] | Potency [15]

CC(C)CC(C)N (stereo not given)
inactive: Potency [1] | outcome [2] | Potency [3] | Potency [4] | activity change, positive = activation [5] 0.671% | Potency [6] | Potency [17] | Potency [7] | Potency [9] | Potency [18] | Potency [10] | Potency [11] | Potency [12] | Potency [20] | Potency [13] | Potency [14] | Potency [15] | Potency [16]

Brc1c(Br)c(Br)c(Oc2c(Br)c(Br)c(Br)c(Br)c2Br)c(Br)c1Br
inactive: activation (H2AX phosphorylation) [1] -7.06% [at 31.6 µM] | activation [2] 0.0203% [at 15.8 µM] | activity change, negative = cytotoxicity [3] 2.26% [at 31.6 µM] | activity, negative = inhibition [4] 6.83% [at 19 µM] | activity change, positive = activation [5] 3.27% [at 19 µM] | activity change, negative = cytotoxicity [6] -1.54% [at 15.8 µM] | activity change, negative = cytotoxic [17] 5.03% [at 15.8 µM] | cytotoxicity [7] -1.03% [at 15.8 µM] | activity change, negative = cytotoxicity [18] 3.04% [at 15.8 µM] | viability change, negative = cytotoxic [10] 5% [at 15.8 µM] | max response [19] 1.84% | activity change [11] -3.29% [at 15.8 µM, active compounds read high] | cytotoxicity increase [12] -3.41% [at 15.8 µM] | activity change, negative = cytotoxic [20] -3.04% [at 15.8 µM] | cytotoxicity [13] -2.63% [at 15.8 µM] | cytotoxicity increase [14] 1.89% [at 15.8 µM] | activity change, negative = cytotoxicity [15] -0.353% [at 15.8 µM] | cytotoxicity increase [16] -3.94% [at 15.8 µM]

BrC(Br)Br
inactive: Potency [1] | outcome [2] | Potency [3] | Potency [4] | activity change, positive = activation [5] 0.336% | Potency [6] | Potency [17] | Potency [7] | Potency [8] | Potency [9] | Potency [18] | Potency [10] | max response [19] 17.3% | Potency [12] | Potency [13] | Potency [14] | Potency [15] | Potency [16]

ClC1=C(Cl)C2(Cl)C3C(Cl)C(Cl)CC3C1(Cl)C2(Cl)Cl (stereo not given)
inactive: outcome [2] | activity change, positive = activation [5] -78.9% and -65.6% | Potency [15]
active: Potency [1] 100 µM and 89.8 µM | Potency [3] 89.5 µM and 101 µM | Potency [4] 60.9 µM and 54.5 µM | Potency [17] 48.8 µM | Potency [9] 48.8 µM and 49 µM | Potency [18] 48.8 µM and 49 µM | Potency [19] 48.8 µM | Potency [11] 48.8 µM and 49 µM | Potency [16] 48.8 µM and 49 µM

CCCCCCCCCCBr
inactive: Potency [1] | outcome [2] | Potency [3] | Potency [4] | activity change, positive = activation [5] 1.61% | Potency [6] | Potency [17] | Potency [7] | Potency [8] | Potency [9] | Potency [18] | Potency [10] | max response [19] -10.6% | Potency [11] | Potency [12] | Potency [20] | Potency [14] | Potency [15] | Potency [16]

CCCCCCCCCCCCCN1CC(C)OC(C)C1 (stereo not given)
inactive: Potency [1] | outcome [2] | Potency [3] | Potency [6] | Potency [17] | Potency [7] | Potency [8] | Potency [9] | Potency [18] | Potency [10] | Potency [12] | Potency [14] | Potency [15] | Potency [16]

COc1ccc(OC)c(CC(C)N)c1 (stereo not given)
inactive: Potency [1] | outcome [2] | Potency [3] | Potency [6] | Potency [17] | Potency [8] | Potency [9] | Potency [18] | Potency [10] | max response [19] -2.46% | Potency [12] | Potency [20] | Potency [13] | Potency [14] | Potency [15] | Potency [16]

COc1cc(N)c(Cl)cc1C(=O)NC1CN2CCC1CC2 (stereo not given)
inactive: Potency [1] | outcome [2] | Potency [3] | Potency [6] | Potency [17] | Potency [7] | Potency [8] | Potency [9] | Potency [18] | Potency [10] | max response [19] -15.3% | Potency [11] | Potency [12] | Potency [20] | Potency [13] | Potency [14] | Potency [15] | Potency [16]

SCc1ccco1
inactive: Potency [1] | outcome [2] | Potency [3] | Potency [6] | Potency [17] | Potency [7] | Potency [8] | Potency [18] | Potency [10] | Potency [12] | Potency [20] | Potency [13] | Potency [14] | Potency [15] | Potency [16]

O=C1NCN(c2ccccc2)C12CCN(CC1COc3ccccc3O1)CC2 (stereo not given)
inactive: Potency [1] | outcome [2] | Potency [3] | activity change, positive = activation [5] 0.381% [at 42.5 µM] | Potency [7] | Potency [8] | Potency [9] | Potency [12] | Potency [20] | Potency [14] | Potency [15] | Potency [16]

NC(=O)CCl
inactive: Potency [1] | outcome [2] | Potency [3] | Potency [6] | Potency [17] | Potency [7] | Potency [8] | Potency [9] | Potency [18] | Potency [10] | max response [19] 11.6% | Potency [11] | Potency [12] | Potency [20] | Potency [13] | Potency [14] | Potency [15] | Potency [16]
